# In ChEMBL document CHEMBL2218924, “A broad activity screen in support of a chemogenomic map for kinase signalling research and drug discovery” (Biochem J, 2013):
# How the values were obtained:
# [1] = target: Serine/threonine-protein kinase PAK 4 (Homo sapiens) (UniProt O96013); conditions: at 1 µM
# [2] = target: Serine/threonine-protein kinase PAK 4 (Homo sapiens) (UniProt O96013); conditions: at 10 µM
# [3] = target: Serine/threonine-protein kinase PAK 5 (Homo sapiens) (UniProt Q9P286); conditions: at 1 µM
# [4] = target: Serine/threonine-protein kinase PAK 5 (Homo sapiens) (UniProt Q9P286); conditions: at 10 µM
# [5] = target: Serine/threonine-protein kinase PAK 6 (Homo sapiens) (UniProt Q9NQU5); conditions: at 10 µM
# [6] = target: PAS domain-containing serine/threonine-protein kinase (Homo sapiens) (UniProt Q96RG2); conditions: at 10 µM
# [7] = target: Activated CDC42 kinase 1 (Homo sapiens) (UniProt Q07912); conditions: at 1 µM
# [8] = target: Activated CDC42 kinase 1 (Homo sapiens) (UniProt Q07912); conditions: at 10 µM
# [9] = target: Serine/threonine-protein kinase PAK 6 (Homo sapiens) (UniProt Q9NQU5); conditions: at 1 µM
# [10] = target: ALK tyrosine kinase receptor (Homo sapiens) (UniProt Q9UM73); conditions: at 1 µM
# Sequence of ALK tyrosine kinase receptor (Homo sapiens) (Q9UM73 19-1620 limits assumed): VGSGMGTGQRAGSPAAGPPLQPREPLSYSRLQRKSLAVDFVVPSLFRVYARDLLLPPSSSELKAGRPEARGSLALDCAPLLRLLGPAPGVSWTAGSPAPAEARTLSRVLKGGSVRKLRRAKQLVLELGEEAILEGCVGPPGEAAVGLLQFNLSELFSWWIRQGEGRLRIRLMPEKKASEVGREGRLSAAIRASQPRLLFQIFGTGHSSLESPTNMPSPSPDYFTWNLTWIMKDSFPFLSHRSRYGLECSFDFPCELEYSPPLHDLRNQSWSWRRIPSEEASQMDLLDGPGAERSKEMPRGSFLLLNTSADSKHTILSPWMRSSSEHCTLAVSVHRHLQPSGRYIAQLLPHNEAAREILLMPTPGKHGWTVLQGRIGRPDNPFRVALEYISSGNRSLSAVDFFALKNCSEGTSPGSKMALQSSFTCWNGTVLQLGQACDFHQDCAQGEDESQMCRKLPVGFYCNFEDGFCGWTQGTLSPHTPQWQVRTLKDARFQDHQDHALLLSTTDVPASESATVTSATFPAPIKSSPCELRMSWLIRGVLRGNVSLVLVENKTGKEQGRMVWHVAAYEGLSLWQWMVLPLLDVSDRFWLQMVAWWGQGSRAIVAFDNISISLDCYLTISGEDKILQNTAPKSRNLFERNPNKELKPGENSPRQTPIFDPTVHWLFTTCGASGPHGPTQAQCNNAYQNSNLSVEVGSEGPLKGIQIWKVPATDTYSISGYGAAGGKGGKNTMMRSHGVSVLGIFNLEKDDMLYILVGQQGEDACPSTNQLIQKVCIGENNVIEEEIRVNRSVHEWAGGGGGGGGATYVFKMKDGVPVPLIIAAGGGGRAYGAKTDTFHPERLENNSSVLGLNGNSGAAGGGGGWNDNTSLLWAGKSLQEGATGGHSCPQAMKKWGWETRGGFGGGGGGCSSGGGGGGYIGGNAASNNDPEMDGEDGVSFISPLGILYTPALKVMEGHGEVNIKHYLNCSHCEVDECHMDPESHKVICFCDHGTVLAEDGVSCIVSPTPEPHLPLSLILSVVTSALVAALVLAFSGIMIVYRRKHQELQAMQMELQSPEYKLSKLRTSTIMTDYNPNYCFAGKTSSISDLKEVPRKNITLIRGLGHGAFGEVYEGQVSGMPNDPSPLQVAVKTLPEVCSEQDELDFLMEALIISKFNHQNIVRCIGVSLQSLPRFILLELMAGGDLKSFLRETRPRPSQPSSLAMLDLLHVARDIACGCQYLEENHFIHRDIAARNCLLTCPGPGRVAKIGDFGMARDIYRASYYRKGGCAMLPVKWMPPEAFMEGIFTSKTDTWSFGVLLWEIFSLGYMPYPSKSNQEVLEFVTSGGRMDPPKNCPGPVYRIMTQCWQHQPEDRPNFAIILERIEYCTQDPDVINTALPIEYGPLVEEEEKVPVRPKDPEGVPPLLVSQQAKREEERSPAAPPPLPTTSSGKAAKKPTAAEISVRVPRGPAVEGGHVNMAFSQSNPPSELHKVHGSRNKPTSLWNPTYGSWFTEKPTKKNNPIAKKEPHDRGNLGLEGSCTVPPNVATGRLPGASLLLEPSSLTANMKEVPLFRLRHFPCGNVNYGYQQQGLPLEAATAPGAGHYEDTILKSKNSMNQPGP
# Sequence of PAS domain-containing serine/threonine-protein kinase (Homo sapiens) (Q96RG2 whole entry, the tested form may be a part): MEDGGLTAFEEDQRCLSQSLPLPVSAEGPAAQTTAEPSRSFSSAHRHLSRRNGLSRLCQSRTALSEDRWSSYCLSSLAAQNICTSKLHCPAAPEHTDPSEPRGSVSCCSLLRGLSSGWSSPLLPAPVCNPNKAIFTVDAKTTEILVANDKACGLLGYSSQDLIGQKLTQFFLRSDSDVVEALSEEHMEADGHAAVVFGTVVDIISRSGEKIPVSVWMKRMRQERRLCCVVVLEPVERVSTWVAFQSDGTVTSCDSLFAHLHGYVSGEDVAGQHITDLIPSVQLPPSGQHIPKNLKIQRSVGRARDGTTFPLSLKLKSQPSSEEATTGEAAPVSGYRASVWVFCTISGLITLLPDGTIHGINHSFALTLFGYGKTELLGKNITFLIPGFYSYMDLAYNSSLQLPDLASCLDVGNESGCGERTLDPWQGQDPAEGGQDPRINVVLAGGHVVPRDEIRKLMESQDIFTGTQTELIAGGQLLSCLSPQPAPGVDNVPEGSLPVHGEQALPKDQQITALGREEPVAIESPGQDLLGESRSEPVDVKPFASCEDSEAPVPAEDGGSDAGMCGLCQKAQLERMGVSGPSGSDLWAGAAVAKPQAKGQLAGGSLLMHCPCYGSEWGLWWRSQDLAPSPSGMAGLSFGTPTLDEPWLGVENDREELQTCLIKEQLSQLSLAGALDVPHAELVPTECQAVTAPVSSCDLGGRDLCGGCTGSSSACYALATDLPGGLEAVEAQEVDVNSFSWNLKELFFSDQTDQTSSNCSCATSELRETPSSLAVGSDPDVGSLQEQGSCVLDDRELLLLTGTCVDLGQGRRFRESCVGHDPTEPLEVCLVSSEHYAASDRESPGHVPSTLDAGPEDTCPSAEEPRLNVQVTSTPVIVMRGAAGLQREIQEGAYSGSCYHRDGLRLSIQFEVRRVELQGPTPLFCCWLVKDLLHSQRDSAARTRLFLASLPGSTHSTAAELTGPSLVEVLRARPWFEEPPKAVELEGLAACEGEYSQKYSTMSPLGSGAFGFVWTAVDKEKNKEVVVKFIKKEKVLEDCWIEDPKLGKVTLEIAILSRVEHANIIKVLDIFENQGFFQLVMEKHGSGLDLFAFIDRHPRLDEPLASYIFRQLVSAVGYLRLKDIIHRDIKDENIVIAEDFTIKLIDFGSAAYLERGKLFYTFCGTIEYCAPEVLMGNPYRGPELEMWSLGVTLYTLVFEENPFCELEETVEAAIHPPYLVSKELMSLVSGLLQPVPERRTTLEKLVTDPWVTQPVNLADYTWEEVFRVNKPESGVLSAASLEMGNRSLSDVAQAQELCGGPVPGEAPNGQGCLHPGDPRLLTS
# Sequence of Serine/threonine-protein kinase PAK 6 (Homo sapiens) (Q9NQU5 whole entry, looked up, the tested form may be a part): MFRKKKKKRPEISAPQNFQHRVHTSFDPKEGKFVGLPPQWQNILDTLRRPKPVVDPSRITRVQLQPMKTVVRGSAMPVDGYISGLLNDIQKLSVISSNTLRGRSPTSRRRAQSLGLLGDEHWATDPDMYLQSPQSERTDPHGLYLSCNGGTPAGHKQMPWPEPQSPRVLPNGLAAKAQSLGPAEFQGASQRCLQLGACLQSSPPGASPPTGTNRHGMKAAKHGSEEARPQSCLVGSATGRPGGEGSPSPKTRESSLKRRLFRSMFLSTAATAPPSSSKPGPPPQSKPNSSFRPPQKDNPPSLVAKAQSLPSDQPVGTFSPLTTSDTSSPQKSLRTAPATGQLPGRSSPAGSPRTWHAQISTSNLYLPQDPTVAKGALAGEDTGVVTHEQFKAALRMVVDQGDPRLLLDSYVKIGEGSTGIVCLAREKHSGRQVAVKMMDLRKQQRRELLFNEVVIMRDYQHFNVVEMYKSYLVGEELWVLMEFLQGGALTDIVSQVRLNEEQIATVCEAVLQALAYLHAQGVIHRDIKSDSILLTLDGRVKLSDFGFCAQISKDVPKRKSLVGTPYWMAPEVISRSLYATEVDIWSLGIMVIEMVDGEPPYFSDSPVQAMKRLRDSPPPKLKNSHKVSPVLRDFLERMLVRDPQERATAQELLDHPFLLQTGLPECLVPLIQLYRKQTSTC
# Sequence of Serine/threonine-protein kinase PAK 4 (Homo sapiens) (O96013 whole entry, looked up): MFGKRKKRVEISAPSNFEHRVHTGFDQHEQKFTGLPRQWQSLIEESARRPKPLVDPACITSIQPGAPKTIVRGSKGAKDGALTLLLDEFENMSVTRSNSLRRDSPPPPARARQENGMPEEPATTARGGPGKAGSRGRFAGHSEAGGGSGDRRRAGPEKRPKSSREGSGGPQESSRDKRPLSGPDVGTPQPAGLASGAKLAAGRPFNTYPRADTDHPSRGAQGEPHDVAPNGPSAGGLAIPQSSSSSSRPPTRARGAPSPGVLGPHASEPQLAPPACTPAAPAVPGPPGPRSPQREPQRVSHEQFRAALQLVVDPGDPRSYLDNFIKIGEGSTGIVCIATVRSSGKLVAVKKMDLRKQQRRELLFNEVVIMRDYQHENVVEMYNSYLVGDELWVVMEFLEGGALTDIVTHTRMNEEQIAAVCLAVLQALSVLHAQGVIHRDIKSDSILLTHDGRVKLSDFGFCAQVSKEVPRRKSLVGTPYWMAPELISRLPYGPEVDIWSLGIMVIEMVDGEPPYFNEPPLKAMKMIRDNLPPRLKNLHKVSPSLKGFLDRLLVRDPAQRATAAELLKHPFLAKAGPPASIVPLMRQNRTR
# Sequence of Serine/threonine-protein kinase PAK 5 (Homo sapiens) (Q9P286 whole entry, looked up): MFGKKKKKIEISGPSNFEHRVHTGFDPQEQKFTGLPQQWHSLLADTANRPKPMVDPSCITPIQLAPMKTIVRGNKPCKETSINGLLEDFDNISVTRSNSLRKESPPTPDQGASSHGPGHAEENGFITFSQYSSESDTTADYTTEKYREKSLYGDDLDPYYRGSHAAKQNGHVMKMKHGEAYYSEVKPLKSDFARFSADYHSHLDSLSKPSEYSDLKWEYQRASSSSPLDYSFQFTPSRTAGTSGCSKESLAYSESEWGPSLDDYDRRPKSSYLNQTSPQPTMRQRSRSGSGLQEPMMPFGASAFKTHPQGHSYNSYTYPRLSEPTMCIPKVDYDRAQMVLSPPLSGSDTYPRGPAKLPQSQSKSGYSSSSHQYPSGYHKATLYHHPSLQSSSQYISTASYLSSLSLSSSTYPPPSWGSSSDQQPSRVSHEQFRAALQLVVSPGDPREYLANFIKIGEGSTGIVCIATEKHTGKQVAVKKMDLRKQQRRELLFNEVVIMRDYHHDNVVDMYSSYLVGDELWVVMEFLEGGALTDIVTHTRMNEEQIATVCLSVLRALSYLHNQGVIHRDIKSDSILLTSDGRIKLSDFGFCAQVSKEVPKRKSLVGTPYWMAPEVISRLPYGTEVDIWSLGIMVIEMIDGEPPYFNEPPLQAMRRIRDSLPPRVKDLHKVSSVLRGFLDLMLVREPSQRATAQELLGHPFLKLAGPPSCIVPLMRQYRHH
SMILES,residual activity [1] [%],residual activity [2] [%],residual activity [3] [%],residual activity [4] [%],residual activity [5] [%],residual activity [6] [%],residual activity [7] [%],residual activity [8] [%],residual activity [9] [%],residual activity [10] [%]
CN(C)CCCn1cc(C2=C(c3c[nH]c4ccccc34)C(=O)NC2=O)c2ccccc21,102,75,88,77,78,18,112,45,–,–
Nc1nc(Nc2ccc(S(N)(=O)=O)cc2)nn1C(=S)Nc1c(F)cccc1F,6,0,9,1,4,89,9,0,14,16
Oc1ccc(Nc2nc(-c3ccc(Cl)cc3)cs2)cc1,103,98,106,104,103,126,89,80,109,82
O=C1Nc2ccc(Br)cc2/C1=C\c1cc2c([nH]1)CCCC2,84,77,–,105,–,98,54,50,–,76
Cc1nc(-c2ccccc2)c(-c2ccncc2)o1,100,104,106,95,90,91,74,64,109,100
O=c1c2ccccc2[nH]c(=S)n1CCN1CCC(=C(c2ccc(F)cc2)c2ccc(F)cc2)CC1,106,99,84,47,41,53,83,70,82,81
COc1cc2ncnc(N3CCN(C(=O)Nc4ccc(Oc5ccccc5)cc4)CC3)c2cc1OC,94,84,91,122,–,–,68,54,112,73
Cn1cnc2cc3c(Nc4cccc(Br)c4)ncnc3cc21,100,89,98,90,106,77,66,16,90,85
Cc1cccc(-c2[nH]c(C(C)(C)C)nc2-c2ccc3c(c2)OCO3)n1,97,88,87,102,–,–,90,67,–,82
c1ccc(-c2n[nH]cc2-c2ccnc3ccccc23)nc1,98,90,92,104,–,82,77,50,–,85
Nc1ccc2ncnc(NCCc3ccc(Oc4ccccc4)cc3)c2c1,107,87,100,81,84,65,81,55,95,81
Oc1n[nH]c2nnc(-c3c(-c4ccccc4)nn4ccccc34)cc12,95,92,101,101,98,104,29,14,98,92
N#CC(C#N)=C(N)/C(C#N)=C/c1ccc(O)cc1,98,91,–,–,87,65,84,70,100,88
O=C1Nc2ccccc2/C1=C1/Nc2ccccc2/C1=N\OCCC(O)CO (stereo not drawn),44,12,61,30,27,116,14,1,81,24
Cc1ccc(S(=O)(=O)/C=C/C#N)cc1,99,95,106,106,84,86,81,75,95,99
CC(C)n1cnc2c(NCc3ccccc3)nc(NCCCO)nc21,97,80,108,96,72,98,76,58,95,87
Cc1cc2ncc(-c3ccccc3)nc2cc1C,104,88,–,92,77,–,–,59,94,82
COc1cccc(-c2cc(=O)c3ccccc3o2)c1N,105,96,122,99,89,101,83,70,96,95
